Screening data as filed in PubChem.
Most compounds without a hit are left out; they make up all but 19% or so of the library.
TDP1 cell CPT = growth inhibition of DT40 Tdp1-/-;hTDP1 cells with camptothecin (screen for TDP1 inhibitors). chicken DT40 Tdp1-/-;hTDP1 cells + 20 nM CPT, ATP luminescence, 48 h. Potency, µM (doses to about 46.2 µM), most hits filed as inhibitors. 12% of 420,000 active; note: nearly all actives have a fitted effect of over 55% in size
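Chicken DT40 Tdp1-/- cells stably complemented with human TDP1 were seeded at 400 cells/well in medium containing 20 nM camptothecin, exposed to pin-transferred compounds, and grown at 37 °C for at least 48 hr. Viability was read as ATP luminescence.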
ELG1 repair inh = ELG1-dependent DNA repair inhibition. HEK293T ELG1-luciferase reporter, luminescence, 16 h; DNA damage induced by 5-fluorouridine. Potency, µM (top dose mostly 46.1 µM), actives largely listed as inhibitors. 2.3% of 330,000 active. AID 504467; note: nearly all actives have a fitted effect of over 55% in size
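Step one: seed 2,000 cells per well. Step two: pin-transfer compound or DMSO alongside 5-fluorouridine. Step three: incubate 16 hr, 37 °C, 5% CO2. Step four: add ONE-Glo, wait 30 min, read luminescence.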
TDP1 cell noCPT = qHTS for Inhibitors of human tyrosyl-DNA phosphodiesterase 1 (TDP1): qHTS in cells in absence of CPT | 15% of 420,000 active | DT40 Tdp1-/- hTDP1 cells, no CPT, ATP luminescence, 48 h | Potency, µM (top dose mostly 46.2 µM), usual class: inhibitors; note: nearly all actives have a fitted effect of over 55% in size
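Seeded 400 DT40-hTDP1 cells/well (vehicle DMSO, no 20 nM CPT); pinned compounds; ≥48 hr at 37 °C; CellTiter-Glo luminescence as viability measure.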
Giardia kill = kills Giardia lamblia | activity change, % at 7.66 µM, hits read low | 0.15% of 340,000 active | Giardia lamblia trophozoite viability; in the data active = activity change below about -80%; inconclusive = between about -30% and that limit;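 note: parasites exposed to compound for two days anaerobically before the ATP read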
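ATP-content bioluminescence gauges trophozoite survival. Cells (100/well) receive compound and incubate anaerobically for 48 hrs at 37 deg C; detection reagent follows for 15-30 min at room temperature.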
IL1B secr inh = inhibitors of inflammasome signaling (IL-1 beta secretion) | 4.7% of 360,000 active | activity change, % at 57.5 µM | AID 743279 | THP-1 LPS/ATP IL-1B secretion, AlphaLISA, 16 h; hits give low values; in the data active = activity change below about -50%; inconclusive = mostly about -30% to -49%
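THP-1 cells pretreated 1 hr with compounds (up to 57.5 uM final), then stimulated with LPS (250 ng/mL final) plus ATP (1.25 mM final); secreted IL-1B measured by AlphaLISA after 16 hr, decreased signal indicating inhibition.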
TDP1 inh = inhibitors of human tyrosyl-DNA phosphodiesterase TDP1; AID 485290; Q9NUW8; Potency, µM (top dose mostly 130 µM), most hits filed as inhibitors; recombinant TDP1, AlphaScreen DNA substrate cleavage; 0.28% of 350,000 active; note: nearly all actives have a fitted effect of over 40% in size
Target sequence (Q9NUW8 whole entry, looked up): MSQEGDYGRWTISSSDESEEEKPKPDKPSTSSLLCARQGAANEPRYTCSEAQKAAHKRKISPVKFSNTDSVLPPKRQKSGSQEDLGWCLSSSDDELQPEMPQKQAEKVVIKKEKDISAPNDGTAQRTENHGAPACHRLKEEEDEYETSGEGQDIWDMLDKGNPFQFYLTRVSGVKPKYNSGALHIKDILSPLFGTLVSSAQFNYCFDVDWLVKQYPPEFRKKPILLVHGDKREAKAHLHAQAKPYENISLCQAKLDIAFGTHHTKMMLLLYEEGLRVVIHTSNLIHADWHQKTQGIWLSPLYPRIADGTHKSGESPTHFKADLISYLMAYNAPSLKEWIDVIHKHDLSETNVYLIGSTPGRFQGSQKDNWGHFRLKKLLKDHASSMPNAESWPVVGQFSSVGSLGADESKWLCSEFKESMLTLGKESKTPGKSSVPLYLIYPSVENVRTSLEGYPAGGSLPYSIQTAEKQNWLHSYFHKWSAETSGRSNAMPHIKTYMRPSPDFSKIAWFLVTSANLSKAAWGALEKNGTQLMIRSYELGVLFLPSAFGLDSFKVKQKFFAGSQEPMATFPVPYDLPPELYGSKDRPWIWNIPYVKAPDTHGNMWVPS
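Enzyme-compound mixtures sat 15 min at room temperature, followed by a 5 min reaction with 15 nM final substrate and 10 min with AlphaScreen beads. Recombinant human Tdp1 was used at 1 nM final.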
Hits are given with their value; 0 = inactive; ? = inconclusive; - = not tested or not shown; [ ] = remark or other dose. Unless noted, calls come from the whole dose curve; as a rule, active = well fitted curve in the direction sought with a large enough effect; inconclusive = small, poorly fitted or top-dose-only effect, or another doubt; inactive = no such curve, though single readings can be large; an effect the other way counts as inactive or inconclusive.

SMILES	TDP1 cell CPT	ELG1 repair inh	TDP1 cell noCPT	Giardia kill	IL1B secr inh	TDP1 inh
Cc1ccc(S(=O)(=O)N2CCCOC2CNC(=O)C(=O)NC2CCCCC2)cc1 (stereo not given)	0	0	?	0	0	0
CCCS(=O)(=O)N1CCC(N2CCN(Cc3ccc(F)cc3)C(=O)C2=O)CC1	0	-	0	-	-	0
Nc1c(C(=O)Nc2ccccc2)sc2nc3c(cc12)CN(Cc1ccccc1)CC3	?	-	23.1µM	-	-	0
Cc1ccsc1C(=O)NNC(=O)Nc1ccc(Cl)c(Cl)c1	0	?	0	0	0	0
O=C(c1cc2cc(Cl)ccc2[nH]1)N1CCN(c2ccccn2)CC1	0	0	0	0	0	-
COc1cc(NC(=O)CN2c3ccccc3CC2C)cc(OC)c1OC (stereo not given)	?	16.4µM	?	0	0	0
COCCOC(=O)c1c(NC(=O)CN2c3ccccc3CC2C)sc(C(N)=O)c1C (stereo not given)	?	9.2µM	?	0	0	0
CC(=O)N1C(=O)C2(C(C#N)=C(N)Oc3c2c(C)nn3-c2ccccc2)c2ccccc21 (stereo not given)	23µM	0	?	0	0	0
CCOc1ccc(Cl)cc1-c1cc(C(=O)NC2CCCCC2)[nH]n1	18.4µM	-	16.4µM	-	0	-
Cc1ccc(N2C(=O)CC(n3nc(C)cc3C)C2=O)cc1 (stereo not given)	0	0	0	0	0	0
CCN(CC(=O)Nc1ccc2c(c1)OCCO2)C(=O)c1ccc([N+](=O)[O-])s1	?	0	?	0	0	0
CCOC(=O)C(C)Oc1c(C(=O)OC)sc2ncccc12 (stereo not given)	0	0	0	0	0	0
Cc1ccc(Nc2nc(N)c([N+](=O)[O-])c(NCc3ccco3)n2)cc1	?	0	?	0	0	0
Cn1nc([N+](=O)[O-])c(C(C#N)c2nc3ccccc3n2C)c(Cl)c1=O (stereo not given)	?	?	23µM	0	0	0
O=C(NCc1ccc(Cl)cc1)c1cnc2sc(N3CCCC3)nn2c1=O	?	-	?	-	-	0
CC(C)CCN(Cc1ccco1)C(=O)c1cc2c(s1)-c1ccccc1OC2	-	-	-	-	-	0
N#Cc1ccc(C(=O)OCC(=O)Nc2ccc(S(N)(=O)=O)cc2)cc1	0	0	0	0	0	-
Cn1cc(C(=O)NCc2ccc(F)cc2)c(=O)c2cc(S(=O)(=O)N3CCCCC3)ccc21	23µM	?	16µM	0	?	0
CC(=O)c1ccc(S(=O)(=O)N2CCn3cccc3C2c2ccc(C)cc2)cc1 (stereo not given)	21µM	-	?	-	-	0
CC(C)c1ccc(Nc2n[nH]c(=S)s2)cc1	0	-	0	-	0	-
CCOC(=O)C(Cc1ccccc1)NC(=O)CNC(=O)CNC(=O)OCc1ccccc1 (stereo not given)	0	0	0	0	-88	0
COc1ccc(C2=C(C(C)=O)Sc3nnc(-c4ccccc4)n3N2C(C)=O)cc1	?	-	0	-	-	0
C=CCc1ccccc1OCC(O)CN1CCN(CCN2C(=O)c3cccc4cccc(c34)C2=O)CC1 (stereo not given)	?	21µM	?	0	-70	0
COc1ccc(C2=Nc3ccc(C)cc3NC(c3ccc(Cl)cc3)=N2)cc1	?	-	?	-	-	0
COc1ccc(CCNC(=O)Cc2c(C)c3c(cc(C)c4c(C)coc43)oc2=O)cc1	?	-	0	-	-	0
SMILES	TDP1 cell CPT	ELG1 repair inh	TDP1 cell noCPT	Giardia kill	IL1B secr inh	TDP1 inh
Cn1ccnc1SCC(=O)c1cccc(C(F)(F)F)c1	0	?	0	0	0	0
COc1ccc(/C=C2\SC(=S)N(CCC(=O)NCCCN3CCOCC3)C2=O)cc1	0	0	?	0	-66	-
Cc1ccc(S(=O)(=O)/N=C2\C=C(Nc3ccc(O)cc3)C(=O)c3ccccc32)cc1	2.1µM	10µM	2.9µM	0	-97	0
Cc1nn(C)c(C)c1NS(=O)(=O)c1c(C)n[nH]c1C	0	?	0	0	0	0
Cc1cccc(NC2=C(Cl)C(=O)OC2NC(=O)c2ccccc2)c1 (stereo not given)	0	0	0	0	0	0
Cc1ccccc1N=C1SCCN1C(=O)CN1C(=O)NC2(CCCC2)C1=O	0	0	?	0	0	0
CC(C)Cn1cnc2c(Sc3c([N+](=O)[O-])ncn3C)nc(N)nc21	?	-	?	0	-101.4	-
CC(=O)Oc1ccc(/C=C/C(=O)CC2OC(Oc3cc(OC(C)=O)c4c(c3)O[C@@H](c3ccc(OC(C)=O)cc3)CC4=O)C(OC(C)=O)C(OC(C)=O)C2OC(C)=O)cc1 (stereo not given in full)	8.4µM	-	7.5µM	-	-	0
CCCCn1c(=S)[nH]c2cc(S(=O)(=O)N3CCOCC3)ccc21	?	0	?	0	0	0
CC(C)(C)c1cc(C(=O)N/N=C/c2ccc(F)cc2)n(-c2ccccc2)n1	18µM	0	23µM	0	0	0
Cc1ccnc2nc(C(=O)OCC(=O)N(C)C3CCCCC3)nn12	0	-	0	-	0	-
COc1cccc(Nc2c3c(nc4nncn24)CCC3)c1	0	-	0	-	-	0
COc1cccc(CNC(=S)Nc2ccc3c(c2)c(=O)n(C)n3Cc2ccccc2)c1	?	-	?	-	0	-
COc1cc(/C=C2\SC(=S)N(Nc3ncc(C(F)(F)F)cc3Cl)C2=O)ccc1O	21µM	?	?	0	?	0
CN(C(=O)CSc1nnc(-c2ccc(F)cc2)c2ccccc12)C1CCS(=O)(=O)C1 (stereo not given)	0	0	0	0	-90.7	0
CCN1/C(=C/c2ccc3cc(C)cc(C)c3[n+]2CC)Sc2cc(C)ccc21	0.651µM	?	0.184µM	0	-97.4	0
Cc1cccc(CNc2nc(-c3ccoc3)nc3ccccc23)c1	?	-	21µM	-	-	?
COc1cccc2[nH]c(C(=O)NCc3ccc4c(c3)CCN4C(=O)c3ccc(F)cc3)cc12	?	-	?	-	-	0
O=C(CC1N=C2c3ccccc3N=C(SCC(=O)Nc3ccc(F)cc3)N2C1=O)NCc1ccco1 (stereo not given)	?	-	16µM	-	-	0
COc1ccc(OC)c(N=Nc2c(O)c3ccccc3[nH]c2=O)c1	15µM	-	18µM	0	0	-
Cc1ccccc1SCC(=O)NCC1(N2CCCCC2)CCCCC1	0	-	?	-	0	-
